# Laboratory results taken from PubChem BioAssay (EPA / NIEHS).
# Active and inactive are the calls of the source. The calls were made as follows: active = hit-call score of the fitted dose curve at least 0.9, where 1 is the maximum; inactive = score below 0.9.
# Assay: APR_HepG2_NuclearSize_24hr: Apredica 24-hour HepG2 Assay for Nuclear Size (AID 2282907)
# Conditions: high-content imaging, actives raise or lower the signal
# Protocol: APR_HepG2_24hr is a cell-based, multiplexed-readout assay that uses HepG2, a human liver cell line, with measurements taken at 24 hours after chemical dosing in a 384-well plate.APR_HepG2_NuclearSize_24hr is one of 10 assay component(s) measured or calculated from the APR_HepG2_24hr assay. It is designed to make measurements of cell phenotype, a form of morphology reporter, as detected with fluorescence intensity signals by HCS Fluorescent Imaging technology.Data from the assay component APR_HepG2_NuclearSize_24hr was analyzed into 1 assay endpoint. This assay endpoint, APR_HepG2_NuclearSize_24hr, was analyzed with bidirectional fitting relative to DMSO as the negative control and baseline of activity. Using a type of morphology reporter, measures of all nuclear dna for gain or loss-of-signal activity can be used to understand the signaling at the nuclear-level. Furthermore, this assay endpoint can be referred to as a primary readout, because this assay has produced multiple assay endpoints where this one serves a signaling function. To generalize the intended target to other relatable targets, this assay endpoint is annotated to the cell morphology intended target family, where the subfamily is organelle conformation.
# Cells were treated with dimethyl sulfoxide (DMSO) as a solvent control at a final concentration of 0.5% v/v or with compounds in DMSO with a resulting final DMSO concentration of 0.5% v/v. Compound treatment was done at concentrations of 0.39, 0.78, 1.56, 3.12, 6.24, 12.5, 25, 50, 100, and 200 uM in duplicate on each plate. Cells were treated with compounds for 1, 24, or 72 hr. Carbonyl […] m-chloro-phenylhydrazone (CCCP) and taxol were used as positive controls for mitochondrial function and cytoskeletal stability, respectively; DMSO served as the negative control for this experiment. Cells were fixed by the direct addition of 50 uL formaldehyde in Hank's Balanced Salt Solution (HBSS) to a final concentration of 3.7%. After incubation in the fixation medium for 30 min at room temperature (293-298 K), cells were rinsed twice with HBSS and treated with cell permeabilization buffer (16 uL of 0.5% Triton X-100) for 10 min at room temperature (293-298 K) before labeling. For mitochondrial membrane potential and mitochondrial measurements, pre-fixed cells were incubated with 50 uL of MitoTracker Red CMXRos (Invitrogen) at a concentration of 250 nM for 30 min before fixation. In the remaining cases, post-fixed cells were labeled by incubation with a multiplexed mixture of primary antibodies in HBSS for 60 min at room temperature (293-298 K) to detect immunoreactivity of c-Jun (1:500), phospho-histone H3 (1:100), phospho-histone H2A.x (1:200), p53 (1:400), alpha-tubulin (1:200) and Hoechst 33342 (2 ug/mL). Cells were labeled for multiplexed imaging on two separate plates: a) Hoechst 33342, MitoTracker Red, phospho-histone H3, and alpha-tubulin, and b) Hoechst 33342, phospho-histone H2A.x, and c-Jun. A final rinse with HBSS (50 uL) was performed before analysis. The primary and secondary antibodies for the proteins were phospho-histone H3 (rabbit anti-phospho-histone H3 and FITC-donkey anti-rabbit IgG), phospho-histone H2A.x (mouse anti-phospho-histone H2A.x and FITC-donkey anti-mouse IgG), c-Jun (rabbit anti-phospho-c-Jun and Cy3-donkey anti-rabbit IgG), p53 (sheep anti-p53 and Cy5-donkey anti-sheep IgG), alpha-tubulin (mouse anti-alpha-tubulin and Cy5-donkey anti-mouse IgG). These antibodies are available as the CellCiphr HepG2 assay kit (Millipore).Digital images of each well were captured using a Cellomics ArrayScan VTI (Thermo Scientific Cellomics) (0.8 NA objective, 0.63x optical coupler, and XF-93 filter set) at 20x magnification. The images were acquired using the autofocus feature of the ArrayScan instrument, which entails the following steps. First, the camera focuses on channel 1 (Hoechst 33342), where nuclei are identified. Second, a Z offset of 1 um is used for capturing mitochondria (MitoTracker Red). […]
Structure (SMILES),outcome,AC50
CCN1CCC2(CC1)COc1cc3c(cc12)N(C(=O)c1ccc(-c2ccc(-c4nnc(C)o4)cc2C)cc1)CC3,inactive,–
COc1cc(-c2ccc(N)c(OC)c2)ccc1N,inactive,–
C=C(C)C(=O)[O][Sn]([CH2]CCC)([CH2]CCC)[CH2]CCC,inactive,–
NC(=O)O,–,9.65 µM (active)
CC(C)(OO)c1ccccc1,–,65.1 µM (active)
CC(C)(c1ccccc1)c1ccc(O)c(C(C)(C)c2ccccc2)c1,–,22 µM (active)
O=C(O)C(Cl)(Cl)Cl,inactive,–
CCC(=O)C(CC(C)N(C)C)(c1ccccc1)c1ccccc1 (stereo not drawn),inactive,–
Cn1sc(Cl)cc1=O,inactive,–
C[C@@H]1C[C@@H]([C@H](O)CC2CC(=O)NC(=O)C2)C(=O)[C@@H](C)C1,inactive,–
CCC(C)(C)c1ccc(O)c(C(C)(C)CC)c1,–,39.1 µM (active)
CC(C)(C)c1cc(O)ccc1O,inactive,–
O=C1C2(Cl)C3(Cl)C4(Cl)C(Cl)(Cl)C5(Cl)C3(Cl)C1(Cl)C5(Cl)C24Cl (stereo not drawn),inactive,–
CCCCCCCCc1ccc(O)cc1,–,103 µM (active)
Cc1ccccc1N,inactive,–
O=C(O)C(F)(F)C(F)(F)C(F)(F)C(F)(F)C(F)(F)C(F)(F)F,inactive,–
O=C(Nc1ccc2[nH]ccc2c1)c1cc2cc(F)ccc2n1Cc1cccc(F)c1,inactive,–
O=c1[nH]c(=O)[nH]c(=O)[nH]1,inactive,–
Oc1cccc2cccnc12,inactive,–
CC12CC1(C)C(=O)N(c1cc(Cl)cc(Cl)c1)C2=O (stereo not drawn),inactive,–
O=C(O)C(F)(F)C(F)(F)C(F)(F)C(F)(F)C(F)(F)C(F)(F)C(F)(F)C(F)(F)C(F)(F)C(F)(F)F,inactive,–
C=CC(=O)OCCCCCC(C)C,inactive,–
CC(C)(C)CC(C)(C)c1ccc(O)cc1,–,52.3 µM (active)
CC(=O)[O][Hg][c]1ccccc1,–,66.6 µM (active)
ClCC(Cl)CCl,inactive,–
CN(C)N=O,inactive,–
C[C@]12CCC(=O)C[C@@H]1CC[C@@H]1[C@@H]2CC[C@]2(C)[C@@H](O)CC[C@@H]12,inactive,–
ClC1(Cl)C2(Cl)C3(Cl)C4(Cl)C(Cl)(Cl)C5(Cl)C3(Cl)C1(Cl)C5(Cl)C24Cl (stereo not drawn),inactive,–
